# Source: PubChem BioAssay
# An excerpt weighted towards active compounds, which were near 9% of everything screened.
# KinaseGlo FLuc: Kinase-Glo luciferase inhibition (counter-screen). 200,000 compounds, 0.28% hits. AID 1379. Potency, µM (doses to about 38.3 µM), most hits filed as inhibitors. Kinase-Glo luciferase, ATP luminescence, 8 min; note: nearly all actives have a fitted effect of over 60% in size
#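 Recombinant Kinase-Glo luciferase, 10 uM ATP (linear range), luciferin; imidazole pH 7.2 / KCl / MgCl2 / Tween / BSA buffer; 8 min RT; luminescence.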
# ALDH1A1 inh: blocks purified human ALDH1A1 activity | P00352 | Purified ALDH1A1, NADH fluorescence, propionaldehyde substrate | Potency, µM (top dose mostly 75.3 µM), most hits filed as inhibitors | 220,000 compounds, 7.3% hits | AID 1030; active = well fitted inhibition curve with a large enough effect, not every such curve was filed as active; inconclusive = small, poorly fitted or top-dose-only effect, or another doubt; inactive = no such curve, though single readings can be large or run the other way
# HPGD block: inhibitors of human 15-hydroxyprostaglandin dehydrogenase (HPGD) | P15428 | purified HPGD, NADH fluorescence kinetic, PGE2 substrate | Potency, µM, usual class: inhibitors | 150,000 compounds, 4.3% hits | AID 894; active = well fitted inhibition curve with a large enough effect, not every such curve was filed as active; inconclusive = small, poorly fitted or top-dose-only effect, or another doubt; inactive = no such curve, though single readings can be large or run the other way
# Target sequence (P15428 whole entry, looked up): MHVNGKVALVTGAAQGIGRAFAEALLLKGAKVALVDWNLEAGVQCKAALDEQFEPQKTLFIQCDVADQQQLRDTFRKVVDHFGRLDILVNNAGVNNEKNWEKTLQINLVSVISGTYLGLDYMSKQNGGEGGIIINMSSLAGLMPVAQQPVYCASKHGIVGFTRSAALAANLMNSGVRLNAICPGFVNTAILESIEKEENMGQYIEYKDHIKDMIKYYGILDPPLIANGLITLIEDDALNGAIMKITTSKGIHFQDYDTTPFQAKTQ
#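 NADH formation kinetics: reaction with 30 uM PGE2 and 1 mM NAD+ (final), 20 nM enzyme, Tris-HCl pH 8 with Tween 20, after 15 min compound preincubation at room temperature. Fluorescence change, last versus first of five reads.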
# HTT aggregate: mutant huntingtin aggregation inhibition. AID 1688. PC12 HttQ103-GFP aggregates, Acumen cytometry, 40 h. 220,000 compounds, 1.1% hits. Potency, µM (top dose mostly 46.1 µM), usual class: inhibitors; note: nearly all actives have a fitted effect of over 60% in size
#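 PC12/HTTQ103-GFP, ecdysone-inducible; teb 100 nM; cpd qHTS titration; GFP aggregates read on laser cytometer, Ex 488/Em 500-530 nm.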
# HTT cytoprotect: Huntington cell model cytoprotection by ATP luminescence; PC12 HTT-Q103 induced, cytoprotection, ATP luminescence, 40 h; Potency, µM (top dose mostly 56.4 µM), most hits filed as activators; 230,000 compounds, 0.14% hits; note: nearly all actives have a fitted effect of over 45% in size
#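 Compounds added alongside 100 nM tebufenozide, which induces toxic Q103 huntingtin exon 1-GFP in stable PC12 cells; surviving cells quantified by luminescent ATP measurement. Medium: phenol red-free DMEM, 5% equine and 5% calf serum.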
# LMNA splice mod: LMNA splicing modulation; HeLa LMNA splicing GFP/RFP minigene ratio, 48 h; Potency, µM (series often up to 46.1 µM), usual class: inhibitors; 200,000 compounds, 0.01% hits; active = well fitted inhibition curve with a large enough effect in the signal ratio, with a control signal flat, not every such curve was filed as active; inconclusive = small, poorly fitted or top-dose-only effect, or effect the other way, or a change in a side signal; the % refers to the signal ratio
#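 S3 HeLa cells stably expressing lamin A-EGFP splicing minigene plus DsRed2, 600 cells/well, 48 h compound exposure at 37C. Laser-scanning cytometry; analysed as GFP (500-530 nm)/RFP (575-640 nm) total intensity ratio; 0.5% DMSO vehicle.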
# Hits are given with their value; n = inactive; u = inconclusive; x = no result shown; [ ] = remark or other dose. Unless noted, calls come from the whole dose curve; as a rule, active = well fitted curve in the direction sought with a large enough effect; inconclusive = small, poorly fitted or top-dose-only effect, or another doubt; inactive = no such curve, though single readings can be large; an effect the other way counts as inactive or inconclusive.
SMILES,KinaseGlo FLuc,ALDH1A1 inh,HPGD block,HTT aggregate,HTT cytoprotect,LMNA splice mod
CNC(=S)N(CCc1c(C)[nH]c2ccc(OC)cc12)Cc1cc(OC)c(OC)c(OC)c1,n,n,n,n,x,n
Cc1ccc(C)c(N2CCN(CCCNC(=O)Cn3cccc3C(=O)c3ccccc3C)CC2)c1,n,n,x,16µM,n,x
COC(=O)c1c(NC(=O)c2ccccc2)sc(C(N)=O)c1C,n,u,x,n[9.22 µM],n[10 µM],u
N#CC1=C(N)OC2=C(C(=O)CC(c3ccco3)C2)C1c1ccc(OCc2c(F)cccc2Cl)cc1 (centres undefined),n,8.9µM,n,u,n,n
COc1ccccc1/C=C1\S/C(=N/NC(=O)c2cccc(Br)c2)NC1=O,n,n,11µM,10µM,n,u
CSc1ccc(/C=C(/NC(=O)c2ccccc2)C(=O)N2CCN(C)CC2)cc1,n,u,x,n,n,x
Cc1cc(SCC(=O)N2CCCC2)nc2ccccc12,n,n,13µM,n,n[10 µM],u
C=C(C)CSc1nc(N)c(C#N)c(-c2ccc(C)cc2)c1C#N,n,10µM,14µM,n,n,n
O=C(Nc1ccc(F)cc1)N1CCN(CCc2ccccc2)CC1,n,n,x,n,n,x
COc1ccc(OC)c(C2/C(=C(\O)c3ccc(OC)c(Cl)c3)C(=O)C(=O)N2CCN(C)C)c1 (centres undefined),n,n,n,n,n,n
Cc1ccc(-c2nc(N)n(S(C)(=O)=O)n2)cc1,n,n,n,n,n,n
CCCC(=O)Nc1sc(C(=O)OC)c(C)c1C(N)=O,x,n,x,n,n,n
COc1ccccc1N1CCN(C(=O)CSc2nnc(NC(=O)C(C)C)s2)CC1,n,8.9µM,x,n[9.22 µM],n[10 µM],u
O=c1cc(-c2ccccc2)oc2ccc(O)cc12,x,x,x,n[9.22 µM],n[10 µM],x
COC(=O)c1sccc1NC(=O)CSc1ccc(Cl)cc1,n,n,n,n,n,n
CCn1c(SCC(=O)N=Nc2c(O)[nH]c3ccccc23)nc2ccccc21,n,6.3µM,n,n,n[10 µM],u
CC(C)n1c(=S)[nH]c2c1c(=O)[nH]c(=O)n2C,n,2µM,8.91µM,n,n,n
COc1ccc(NC(=O)/C(=C\c2ccc(OS(=O)(=O)c3ccc(C)cc3)cc2)NC(=O)c2ccccc2)cc1,n,1µM,n,n,n,n
CC(C)N1CC(C(=O)Nc2ccccc2)CC1=O (centres undefined),n,n,n,n,n[1.9 µM],n
CCOc1ccccc1N1CCN(C(=S)NC(=O)C23CC4CC(CC(C4)C2)C3)CC1,n,n,n,n,n[10 µM],u
Cc1c(NC(=O)/C(C#N)=C/c2ccc(-c3cccc(Cl)c3)o2)c(=O)n(-c2ccccc2)n1C,n,n,18µM,n,n[10 µM],n
Cc1c(N=Cc2nc3ccccc3n2C)c(=O)n(-c2ccccc2)n1C,11µM,n,n,n,n,n
COCc1[nH]c(=S)c(C#N)cc1C(=O)OC,x,x,x,n[9.22 µM],n[10 µM],x
Cc1ccc(Oc2nc(CN3CCOCC3)nc3sc4c(c23)CCC(C)C4)cc1 (centres undefined),n,u,n,u,n[10 µM],u
CC1CN(c2ccc([N+](=O)[O-])cc2C#N)CC(C)O1 (centres undefined),n,14µM,x,n,n,x
SMILES,KinaseGlo FLuc,ALDH1A1 inh,HPGD block,HTT aggregate,HTT cytoprotect,LMNA splice mod
Cn1c(=O)c2c(n3cnnc13)-c1ccccc1CC21CCCC1,n,11.2µM,n,n,n[10 µM],u
Nc1c(-c2cccc(Cl)c2)cnn1-c1cccc(C(F)(F)F)c1,n,n,13µM,n,n,n
COc1ccc(Cl)cc1NC(=O)NCc1ccco1,x,n,x,n,n,x
c1ccc(C(c2ccccc2)N2CCN(c3nc4ccccc4n4cnnc34)CC2)cc1,x,14.1µM,x,n,n,u
CCn1cc(C(=O)NCc2cccs2)c(=O)c2cc(S(=O)(=O)N3CCOCC3)ccc21,x,x,x,n[9.22 µM],n[0.074 µM],x
O=C(Nc1ccc(Oc2cccnc2)cc1)c1ccccc1F,n,n,u,n,n,n
Cc1ccc(C(=O)OCC(=O)c2cc(C)n(CC3CCCO3)c2C)cc1 (centres undefined),n,n,x,n[9.22 µM],n,n
O=Cc1cn(-c2ccccc2)nc1-c1ccc2c(c1)OCCO2,n,18µM,n,n,n[10 µM],u
O=C(CCC1CCCN(C(=O)c2ccoc2)C1)NCc1ccccc1F (centres undefined),n,n,x,n[9.22 µM],n[10 µM],n
O=C(N/C=C\c1ccccc1)NCc1ccc(Cl)cc1,n,u,n,n,n,u
c1csc(-c2cn3ccc4ccccc4c3n2)c1,n,5µM,x,n[9.22 µM],n[10 µM],x
CCn1cc(C(=O)NCc2ccco2)c(=O)c2cc(S(=O)(=O)N3CCCC3)ccc21,n,25µM,x,n,n,x
O=c1c2nnn(Cc3ccccc3)c2ncn1C/C=C/c1ccccc1,n,n,14µM,n,n,n
COc1ccc(Cn2nnnc2CN2CCC(c3nc4ccccc4s3)CC2)cc1,n,u,n,n,n,u
Cc1ccc(N2CCN(/N=C/c3ccccc3[N+](=O)[O-])CC2)cc1,n,16µM,x,n,n,x
Cc1ccc(OCCCCn2cnc3ccccc32)cc1,n,n,x,u,n,x
CCCNC(=O)c1ccc(SC)cc1OC,n,u,25µM,n,n,n
CCCCN(CC)S(=O)(=O)N1CCC(C(=O)NCCCN2CCOCC2)CC1,n,u,u,n,n,n[0.0737 µM]
O=c1/c(=C/c2ccco2)sc2n1CN(c1cccc(Br)c1)CN=2,n,u,25µM,n,n,n
CCOC(=O)c1c(NC(=O)CN2CCN(C(=O)c3ccco3)CC2)sc2c1CCCC2,n,24µM,n,25µM,n[10 µM],u
CC1CCC(C(C)C)C(OC(=O)Cn2c(-c3ccc(Br)cc3)[n+](C)c3ccccc32)C1 (centres undefined),n,n,x,u,n,u
Cc1noc(C)c1CSc1ncnc2sc3c(c12)CCCCC3,n,28.2µM,u,u,n[10 µM],n
Cc1cc(/C=C2\SC(=S)N(C)C2=O)c(C)n1-c1cccc(O)c1,x,x,x,n[9.22 µM],n[10 µM],x
CCCN=C1N/C(=C\c2ccco2)C(=O)N1c1ccccc1,n,n,n,n,n,n
CCCC1CCc2c(sc(N)c2C(N)=O)C1 (centres undefined),n,10µM,n,n,n[10 µM],n
O=C(Cc1n[nH]c(=O)c2ccccc12)Nc1ccc(-c2nnc3n2CCCCC3)cc1,n,16µM,10µM,n[9.22 µM],n,n
COC(=O)c1sc(NC(=O)Cc2cccs2)nc1C,n,13µM,n,n,n[10 µM],n
O=C(NCCN1CCOCC1)c1ccc(=O)oc1,n,n,n,n,n,n
Cn1c(=O)[nH]c(=O)c2c1nc(SCC(O)CO)n2Cc1ccccc1Cl (centres undefined),n,14.1µM,n,n,n[0.074 µM],n
